TrxR1 inh – qHTS Assay for Inhibitors of Mammalian Selenoprotein Thioredoxin Reductase 1 (TrxR1): qHTS; Thioredoxin reductase 1, cytoplasmic (Rattus norvegicus), O89049; recombinant rTrxR1, NADPH fluorescence consumption, selenite substrate; Potency, µM (doses to about 114 µM), for the others: at the top dose activity change, negative = inhibition, actives largely listed as inhibitors; actives 1% (n = 390,000); AID 588453, 2011; further: on the % scale 0 is the no-effect control and ±100 the full control effect; nearly all actives have a fitted effect of over 65% in size
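Rat TrxR1 (90 nM in the dispensed reagent) was pre-reduced with 400 uM NADPH for 5 min at room temperature, then incubated with compound for 15 min. After 400 uM selenite was added, NADPH fluorescence (Ex 340/Em 450 nm) was followed for 8 min.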
Mito fusion yeast – qHTS Assay for Small Molecule Inhibitors of Mitochondrial Division or Activators of Mitochondrial Fusion | S. cerevisiae fusion-defective mutant growth rescue, CellTiterGlo 48 h | Potency, µM (titrated, usually from 46.1 µM), inactives show top-dose growth rescue (activation), actives largely listed as activators | actives 0.23% (n = 320,000) | AID 485298, 2010; further: % of control where 0% means no effect; nearly all actives have a fitted effect of over 45% in size
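Luminescent cell viability in 1536-well qHTS format served as the measure of rescued growth in ts fusion-mutant S. cerevisiae cultured on non-fermentable YPEG for 48 hours at 37C.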
A549 viability – Nrf2 qHTS screen for inhibitors: counterscreen for cytotoxicity | A549 ARE-Fluc cells, CellTiter-Fluor viability, 18-24 h | Potency, µM (highest dose often 46 µM), for the others: top-dose activity change, negative = cytotoxicity, usual class: inhibitors | actives 0.16% (n = 390,000) | AID 504648, 2011; further: on the % scale 0 is the no-effect control and ±100 the full control effect
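A549 ARE-Fluc cells in 5% FBS OPTI-MEM, 5000 cells/well, rested 2 h then exposed to compounds in concentration-response for 18-24 h at 37 °C. Viability by CellTiter-Fluor fluorescence (Ex 405/Em 525) after 30 min; luciferase luminescence (BugLite, 15 min, RT) read afterwards.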
IDH1 R132H inh – qHTS for Inhibitors of mutant isocitrate dehydrogenase 1 (IDH1): qHTS | Isocitrate dehydrogenase [NADP] cytoplasmic (Homo sapiens), O75874 | IDH1-R132H enzyme, NADPH consumption, diaphorase/resazurin fluorescence | Potency, µM (top dose mostly 76.6 µM), for the others: top-dose activity change, negative = inhibition, actives largely listed as inhibitors | actives 0.093% (n = 390,000); further: on the % scale 0 is the no-effect control and ±100 the full control effect; nearly all actives have a fitted effect of over 65% in size
Target sequence (O75874 whole entry R132H, stated change not applied): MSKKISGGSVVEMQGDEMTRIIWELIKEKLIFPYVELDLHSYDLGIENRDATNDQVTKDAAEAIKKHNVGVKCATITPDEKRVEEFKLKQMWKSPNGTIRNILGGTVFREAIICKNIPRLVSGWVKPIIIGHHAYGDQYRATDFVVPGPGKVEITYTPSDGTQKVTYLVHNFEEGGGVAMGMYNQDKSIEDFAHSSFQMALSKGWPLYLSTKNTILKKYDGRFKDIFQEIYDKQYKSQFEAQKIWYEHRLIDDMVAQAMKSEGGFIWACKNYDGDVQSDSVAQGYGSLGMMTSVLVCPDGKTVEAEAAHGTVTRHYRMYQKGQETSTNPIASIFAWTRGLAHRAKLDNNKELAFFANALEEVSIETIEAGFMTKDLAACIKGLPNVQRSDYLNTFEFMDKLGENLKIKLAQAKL
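IDH1-R132H (0.5 ug/mL dispensed) in pH 7.5 Tris buffer was preincubated 30 min with compound, then given a substrate mix of 0.016 mM NADPH and 2 mM alpha-KG for 80 min at room temperature; remaining NADPH was read by diaphorase/resazurin fluorescence.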
TrxR1 substrate – qHTS Assay for Substrates of Mammalian Selenoprotein Thioredoxin Reductase 1 (TrxR1): qHTS. actives 0.01% (n = 390,000). Potency, µM (top dose mostly 114 µM), for inactives: at the top dose activity change, negative = substrate turnover. purified TrxR1 substrate turnover, NADPH consumption readout. AID 588456, 2011; further: on the % scale 0 is the no-effect control and ±100 the full control effect; nearly all actives have a fitted effect of over 50% in size
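Rat TrxR1, dispensed at 90 nM, was prereduced with 400 uM NADPH (final) for 5 min at ~22 deg C, then incubated with compound 15 min before 400 uM selenite. A first-read NADPH fluorescence drop versus no-compound background flagged substrates.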
Nrf2 inh – Nrf2 qHTS screen for inhibitors | A549 ARE-Fluc reporter, luciferase luminescence, 18-24 h | Potency, µM (series often up to 46 µM), inactives show top-dose activity change, negative = inhibition, hits mostly inhibitors | actives 2.1% (n = 360,000) | AID 504444, 2011; further: on the % scale 0 is the no-effect control and ±100 the full control effect; nearly all actives have a fitted effect of over 60% in size
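Nrf2 activity is the BugLite luminescence, read 15 min after reagent at room temperature, following CellTiter-Fluor cytotoxicity readout (30 min, 37C). Compound titrations were applied for 18-24 h to 5000 A549 ARE_Fluc cells/well in 5% FBS OPTI-MEM.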
Starred values were filed as active, the others as inactive; ? = inconclusive; / = not tested or not shown; [ ] = remark or other dose. Sampled rows, rich in hits. Any-hit rate of the full collection: about 3.1%. The call rests on the fitted dose curve; in most records, active means well fitted curve in the direction sought with a large enough effect; inconclusive means small, poorly fitted or top-dose-only effect, or another doubt; inactive means no such curve, though single readings can be large; an effect the other way counts as inactive or inconclusive. Potency means the concentration at half of the fitted maximal effect.

SMILES	TrxR1 inh	Mito fusion yeast	A549 viability	IDH1 R132H inh	TrxR1 substrate	Nrf2 inh
O=C(CCNc1cccc(Cl)c1)c1cccs1	10µM*	1%	-4%	0%	6%	?
CCOCCn1ccc2c(OCC(=O)Nc3cc(C)cc(C)c3)cccc2c1=O	9%[57.1 µM]	/	-3%	2%	1%[57.1 µM]	/
COCCCn1c2nc3ccccc3nc2c2c(=O)n(Cc3ccc(Cl)cc3)cnc21	12%	0%	-3%	1%	19%	1%
CC(=O)Oc1oc(-c2ccccc2)nc1C=Nc1ccccc1	40µM*	1%	-1%	-1%	-13%	-4%
CS(=O)(=O)Nc1cccc(-c2cc(F)c(S(=O)(=O)N3CCN(S(=O)(=O)c4ccc5c(c4)OCCO5)CC3)cc2F)c1	/	/	0%	/	/	-22%
OCCN(Cc1cccnc1)Cc1ccccn1	1%[11.4 µM]	/	21µM*	5%	-3%[11.4 µM]	14%
OCCN(CCO)c1ccc(/C=C/c2ccnc3ccccc23)cc1	-13%	/	/	/	-5%	/
CCOC(=O)c1cccc(NC(=O)c2ccc(NC(=O)c3ccco3)cc2)c1	27%	-8%	-11%	-14%	6%	21µM*
COc1cc(-c2ccc3c(=O)c4ccccc4sc3c2)cc(OC)c1OC	10%[57.1 µM]	/	1%	-2%	9%[57.1 µM]	-27%
Cc1ccc(C(=O)NCCC2=CCCCC2)cc1S(=O)(=O)N1CCOCC1	1%	2%	0%	3%	-4%	?
CN(C)Cc1cc(O)c(CN(C)C)cc1O	14µM*	1%	-13%	13%	-14%	-5%
Cc1occc1C(=O)NCc1ccc2c(c1)OCO2	-7%	3%	-6%	2%	-4%	-3%
COc1ccc(OCC#CCN2CC(C)OC(C)C2)cc1 (stereo not drawn)	16µM*	-17%	0%	-1%	-2%	?
CCCCN1CC[C@H]2C=CC[C@@H](C(=O)NC3CCCCC3)[C@H]2C1=O	7%	/	/	/	-1%	/
COc1cccc(CN(C)C(=O)c2ccc(NS(=O)(=O)c3ccc4[nH]c(=O)[nH]c4c3)cc2)c1OC	-12%	0%	-2%	5%	-14%	7%
O=C(Cc1ccc(Oc2ccccc2)cc1)NO	4%	/	/	/	-3%	/
CCCCCCOc1ccc(CC(=O)O)cc1	1%	/	/	/	-1%	/
C=CC(=O)Oc1ccc(N2Cc3ccccc3C2=O)cc1	3.5µM*	/	-4%	-5%	-2%	?
O=C(C1CCN(S(=O)(=O)c2ccc3c(c2)OCCO3)CC1)N1CCc2ccccc21	24%	-8%	0%	-4%	9%	15µM*
CC(=O)NC(=O)NC1OC(=O)C(Cl)=C1Cl (stereo not drawn)	1.6µM*	-2%	2%	5%	-2%	2%
COc1ccc(S(=O)(=O)N2CCCN(CC(=O)Nc3ccc4c(c3)OCO4)CC2)cc1	79µM*	0%	-19%	3%	-8%	1%
CCC(=O)Nc1nc(CC(=O)Nc2ccccc2OC)cs1	8%[57.1 µM]	-3%	13%	7%	-9%[57.1 µM]	/
Fc1ccc(CNc2nc(-c3ccco3)cc(C(F)(F)F)n2)cc1	25µM*	-6%	0%	5%	0%	?
C=CCN=C1NN=C(c2cc(C)n(CCOC)c2C)CS1	-10%	-3%	3%	-3%	-13%	?
CCC(C(=O)OCC(=O)c1c(N)n(CC(C)C)c(=O)n(C)c1=O)c1ccccc1 (stereo not drawn)	-12%	-1%	-16%	4%	-16%	23µM*
SMILES	TrxR1 inh	Mito fusion yeast	A549 viability	IDH1 R132H inh	TrxR1 substrate	Nrf2 inh
Cc1ccc(S(=O)(=O)N2CCc3cc(C(=O)NCCc4ccccc4)ccc32)cc1	15%	/	4%	13%	-7%	-11%
CCOC(=O)c1cc(-c2ccccc2)nn1-c1ccccn1	12%	24%	-9%	10%	-2%	17%
SCc1nc2ccccc2[nH]1	-18%	/	/	/	5%	/
O=C(NCCCCc1ccccc1)c1cccc(NC(=O)C2CCC2)c1	7%	/	0%	17%	-3%	16µM*
Fc1cccc(CSc2nc(NCCc3ccccc3)c3ccccc3n2)c1	16%[57.1 µM]	/	-2%	4%	0%[57.1 µM]	/
N#Cc1c(C(F)(F)F)cc(-c2ccc(Cl)cc2)[nH]c1=O	-16%	1%	-25%	1%	897%	16µM*
Cc1ccc(S(=O)(=O)N(C)C)cc1NC(=S)N(CCC#N)Cc1cccnc1	4%[57.1 µM]	7.1µM*	1%	-1%	-1%[57.1 µM]	-1%
COc1ccc(N2C(=O)CC(N3CCN(c4ccc(S(C)(=O)=O)cc4)CC3)C2=O)cc1 (stereo not drawn)	16µM*	-3%	-14%	-6%	9%	7%
CCC(C(=O)NC1CC1)n1nc(C)c2c(C)n(-c3ccc(C)cc3)nc2c1=O (stereo not drawn)	-34%	0%	-8%	-2%	-17%	16µM*
COc1ccc(/C=C/c2cnc3ccccc3n2)cc1OC	-1%	/	/	/	-9%	/
CC1(C)CC(=O)C2=C(C1)NC1=C(C(=O)c3ccccc31)C2c1ccccc1 (stereo not drawn)	40µM*	5%	?	-1%	-12%	-21%
CCCC(O)(CCC)C(=O)NN(C(=O)CCl)c1ccccc1	11µM*	0%	-13%	3%	8%	?
O=C(CS(=O)(=O)c1cccc2nsnc12)NCc1ccccc1	10%[57.1 µM]	/	7%	-1%	2%[57.1 µM]	/
C=CCC[C@H](Cc1ccc(F)cc1)C(=O)OC[C@@H](C)NC(=O)[C@@H](CC=C)CC(=O)N[C@@H](CO)Cc1ccccc1	22%	/	-2%	2%[38.3 µM]	4%	-9%
CC(C)(C)c1ccc(OCCn2c(CCNC(=O)C3CCCCC3)nc3ccccc32)cc1	-11%	/	-29%	/	-22%	18µM*
CCCCCCCCC[n+]1cccc2c3ccccc3ccc21	-27%	-25%	?	9%	126%	9.2µM*
O=C(Nc1ccc(Oc2ccccc2)cc1)C1CCN(S(=O)(=O)c2ccccc2)CC1	15%	/	-14%	-4%	4%	21µM*
